Compound activity as filed in PubChem.
Only some compounds are listed: those with a hit (about 19% of all), similar ones and a draw of the others.
DT40 TDP1 CPT = qHTS for Inhibitors of human tyrosyl-DNA phosphodiesterase 1 (TDP1): qHTS in cells in presence of CPT; chicken DT40 Tdp1-/-;hTDP1 cells + 20 nM CPT, ATP luminescence, 48 h; Potency, µM (doses to about 46.2 µM), for the others: at the top dose activity change, negative = growth inhibition, actives largely listed as inhibitors; 12% of 420,000 active; AID 686979, 2013; also: potency is read from the fitted curve at half-maximal effect; nearly all actives have a fitted effect of over 55% in size
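Cell growth measured by CellTiter-Glo luminescence after a minimum 48 h, 37 C compound exposure with 20 nM CPT in Tdp1-knockout DT40 cells stably expressing hTDP1, seeded 400/well; qHTS titration format.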
IL-1B inflam inh = qHTS for Inhibitors of Inflammasome Signaling: IL-1-beta AlphaLISA Primary Screen; THP-1 LPS/ATP IL-1B secretion, AlphaLISA, 16 h; hits give low values; activity change, % at 57.5 µM; 4.7% of 360,000 active; in the data active = activity change below about -50%; inconclusive = mostly about -30% to -49%
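THP-1 cells pretreated 1 hr with compounds (up to 57.5 uM final), then stimulated with LPS (250 ng/mL final) plus ATP (1.25 mM final); secreted IL-1B measured by AlphaLISA after 16 hr, decreased signal indicating inhibition.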
HT1080 IDH1KD tx = qHTS for induction of synthetic lethality in tumor cells producing 2HG: qHTS for the HT-1080-IDH1KD cell line; HT-1080 IDH1 knockdown viability, ATP luminescence, 48 h; Potency, µM (series often up to 46.1 µM), for the others: top-dose activity, negative = toxicity, most hits filed as cytotoxic; 2% of 360,000 active; AID 686971, 2013;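 also: potency is read from the fitted curve at half-maximal effect; 0% = DMSO wells and -100% = cell-free medium wells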
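Using the IDH1-knockdown HT-1080 line run in the same batch and compound series as the NT line, viability after 48 h at 37 °C was determined by CellTiter-Glo luminescence and expressed as % activity.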
HT1080NT lethal = qHTS for induction of synthetic lethality in tumor cells producing 2HG: qHTS for the HT-1080-NT fibrosarcoma cell line. HT-1080-NT fibrosarcoma viability, CellTiter-Glo ATP luminescence, 48 h. 1.6% of 360,000 active. Potency, µM (titrated, usually from 46.1 µM), inactives show at the highest dose activity, negative = less viability, actives largely listed as cytotoxic. AID 686970, 2013;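 also: NT is the 2HG producing partner of a matched IDH1 knockdown line; potency is read from the fitted curve at half-maximal effect; 0% = DMSO-treated cells and -100% = media-only wells without cells; nearly all actives have a fitted effect of over 55% in size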
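Compounds were tested in concentration-response format on HT-1080-NT cells for 48 hours at 37 degrees C. Cell viability came from CellTiter-Glo luminescence; curves were classified by r2, response magnitude and activity.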
TDP1 cell noCPT = qHTS for Inhibitors of human tyrosyl-DNA phosphodiesterase 1 (TDP1): qHTS in cells in absence of CPT; DT40 Tdp1-/- hTDP1 cells, no CPT, ATP luminescence, 48 h; Potency, µM (titrated, usually from 46.2 µM), without a hit: at the top dose activity change, negative = growth inhibition, actives largely listed as inhibitors; 15% of 420,000 active; AID 686978, 2013; also: potency is read from the fitted curve at half-maximal effect; nearly all actives have a fitted effect of over 55% in size
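Seeded 400 DT40-hTDP1 cells/well (vehicle DMSO, no 20 nM CPT); pinned compounds; ≥48 hr at 37 °C; CellTiter-Glo luminescence as viability measure.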
* hit, by the source's call; ? = inconclusive; . = no result given; [ ] = remark or other dose. Unless noted, calls follow the shape of the dose curve; as a rule, active = well fitted curve in the direction sought with a large enough effect; inconclusive = small, poorly fitted or top-dose-only effect, or another doubt; inactive = no such curve, though single readings can be large; an effect the other way counts as inactive or inconclusive. Unless noted, % is scaled to controls: 0 for no effect and ±100 for the full control effect.

SMILES	DT40 TDP1 CPT	IL-1B inflam inh	HT1080 IDH1KD tx	HT1080NT lethal	TDP1 cell noCPT
Cc1cccc(NC(=O)c2ccc(-n3cccn3)c([N+](=O)[O-])c2)c1	-11%	?	0%	15%	-20%
CCN(Cc1nc2ccccc2c(=O)[nH]1)Cc1nc2cc(OC)c(OC)cc2c(=O)[nH]1	-7%	-21	2%	-2%	?
COc1cccc(Nc2ccccc2C(=O)O)c1	5%	26	-7%	-3%	1%
Cc1ccccc1C(=O)NCC(=O)OCCCOC(=O)CNC(=O)c1ccccc1C	-3%	5	1%	-6%	-1%
CCN(C(=O)c1cc(S(=O)(=O)N2CCc3ccccc32)cn1C)c1ccccc1	?	8	9%	10%	?
C[C@H](CO)N1C[C@H](C)[C@@H](CN(C)C(=O)NC2CCCCC2)Oc2ccc(NS(=O)(=O)c3ccccc3)cc2C1=O	-18%	-12	9%	4%	-18%
O=C(Nc1nnc([C@@H]2C[C@H](O)[C@@H](CO)O2)s1)NC(c1ccccc1)c1ccccc1	?	10	-15%	-28%	?
NC(=O)c1cc2ccc(O)cc2oc1=NCc1ccccc1	18µM*	-11	?	-1%[9.24 µM]	?
CCOC(=O)N1C(=O)[C@](CC)(c2ccccc2)N1C(=O)OCC	8.2µM*	-98*	5%	13%	?
O=C(CCl)Nc1cc(SCC(O)CO)cc([N+](=O)[O-])c1 (stereo not given)	4.6µM*	-101*	1.6µM*	1.8µM*	?
CCOC(=O)c1c(C)c(C(=O)NCc2ccc3c(c2)OCO3)c(C)n1C	-10%	17	-3%	-2%	-19%
O=C(NCCCN1CCN(c2ccccc2)CC1)C1CCCN(c2ncnc3c2nc2n3CCCCC2)C1 (stereo not given)	23µM*	10	2%	15%	?
Cc1nc([N+](=O)[O-])c(Br)n1CC(=O)c1ccc2ccccc2c1	21µM*	-120*	?	16µM*	21µM*
Cc1ccc(S(=O)(=O)N2CCCC2)cc1[N+](=O)[O-]	1%	5	-10%	3%	-7%
Fc1ccc(Cn2c(-c3cccc(Br)c3)nc3ccccc32)cc1	?	.	.	.	18µM*
CCOc1cc(CNc2ccc(N3CCCC3)cc2)cc(Cl)c1OC	2.9µM*	-99*	?	?	3.7µM*
CCn1c(SCC(=O)Nc2ccc(OC)cc2)nc2nc3c(cc2c1=O)COC(C)(C)C3	-21%	0	0%	8%	?
C=CCOC(=O)C(C#N)c1nc2ccccc2nc1N1CCN(Cc2ccc3c(c2)OCO3)CC1 (stereo not given)	?	-52*	-3%	-2%	?
O=C(Nc1ccc(-n2nncc2-c2ccccc2)cc1)c1ccccc1	7%	.	.	.	-25%
CC(C)(C)OC(=O)N1CCC(NC(=O)c2nc[nH]c2C(=O)NCc2ccccc2)CC1	?	-2	-9%	-4%	23µM*
Cc1cccc(NC(=O)/C(=C/c2cccc([N+](=O)[O-])c2)NC(=O)c2cccs2)c1	-46%	-6	-30%	?	1.8µM*
O=C(CN1C(=O)/C(=C/c2ccccc2F)SC1=S)NC1C=CS(=O)(=O)C1 (stereo not given)	-3%	-50*	13%	14%	-13%
Cc1cccc(OCc2nc(CC(=O)Nc3ccc(Cl)cc3)cs2)c1	21µM*	.	.	.	?
COc1ccc(C(=O)CC(=O)Nc2ccc([N+](=O)[O-])cc2)cc1	16µM*	?	?	?	?
COc1ccc(-c2cc(C(F)(F)F)nc(SCCC(=O)N3CCN4CCCC4C3)n2)cc1 (stereo not given)	?	-15	-2%[9.24 µM]	-1%	26µM*
Cc1cc(C)c2c(N)c(C(=O)N/N=C/c3cccnc3)sc2n1	-40%	.	5%	21%	?
